Laboratory results published in PubChem BioAssay (NCI).
The panel holds about 83,000 compounds, 20% with a hit somewhere; the sample as a whole holds those more often.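 96-well plates, one dose, 48 hours. Percent growth reported; active if below 10.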 A number with no mark means an inactive call. The source made the active and inactive calls.

Assays:
Assay in all cases: NCI-60 one-dose screen, 48 h (100 = growth as untreated, 0 = no growth, -100 = all killed)
NCI-H23 lung = details: 10 µM unless noted
NCI-H226 lung = details: 10 µM unless noted
NCI-H322M lung = details: 10 µM unless noted
HOP-62 NSCLC = details: 10 µM unless noted
NCI-H460 lung = details: 10 µM unless noted
HOP-92 NSCLC = details: 10 µM
NCI-H522 lung = details: 10 µM unless noted
A549/ATCC NSCLC = details: 10 µM unless noted
786-0 renal = details: 10 µM unless noted
COLO 205 colon = details: 10 µM unless noted

| SMILES | growth (NCI-H23 lung) | growth (NCI-H226 lung) | growth (NCI-H322M lung) | growth (HOP-62 NSCLC) | growth (NCI-H460 lung) | growth (HOP-92 NSCLC) | growth (NCI-H522 lung) | growth (A549/ATCC NSCLC) | growth (786-0 renal) | growth (COLO 205 colon) |
| --- | --- | --- | --- | --- | --- | --- | --- | --- | --- | --- |
| NC(N)=Nc1ccc(Oc2cccc(NC(N)=Nc3ccc(Br)c(C(F)(F)F)c3)c2)cc1 | 54.4% | 68.6% | 57.8% | 53.3% | 24.3% | 10.5% | 35.7% | 41.7% | 76.5% | 27.9% |
| COc1cc(/C=C2\C(=O)Nc3ccccc32)ccc1OCc1ccc(Cl)cc1 | 93.3% | 96.6% | 99.7% | 101% | 41.1% | 112% | 95.8% | 107% | 106% | 116% |
| O=C(O)c1ccc(-n2cc(CNc3cc(F)c(F)c(F)c3)c(-c3cccc(F)c3)n2)cc1 | 84.9% | 93.9% | 97.2% | 114% | 98.8% | 104% | 91.5% | 77.2% | 112% | 126% |
| COc1ccc(NC(=O)Nc2ccc3c(ccn3C(=O)c3cccc(F)c3)c2)cc1 | 72.5% | 69.2% | 95.1% | 91% | 31.7% | 71.6% | 78.6% | 53.9% | 58.2% | 104% |
| COC(=O)C1(C)CCC[C@]2(C)[C@H]3C[C@H]4C(C(C)C)=C[C@]3(CC[C@@H]12)[C@H]1[C@@H]4[C@@H](OC(=O)c2ccco2)CC[C@@H]1OC(=O)c1ccco1 (stereo not given in full) | 104% | 103% | 106% | 96.9% | 117% | 102% | 99.6% | 102% | 94.3% | 115% |
| O=C1CC(=O)N2CSCN(C(c3ccccc3)c3nc4ncncc4[nH]3)C2=N1 (stereo not given) | 99.7% | 107% | 106% | 96.8% | 112% | 112% | 93.9% | 105% | 104% | 114% |
| C=C1CC[C@@H]2[C@](C)(CO)[C@H](O)CC[C@@]2(C)[C@@H]1C/C(O)=C1\CCOC1=O | 104% | 108% | 103% | 102% | 103% | 101% | 82.5% | 96% | 111% | 130% |
| COc1ccc(N2CCN(C3=C(Cl)C(=O)C(C)=C(C)C3=O)CC2)cc1 | 106% | 99.2% | 106% | 91.5% | 104% | 102% | 92.3% | 108% | 118% | 125% |
| CCOC(=O)C(=O)CC(=O)N1C(=S)NC(=O)C1CC(C)C (stereo not given) | 88.3% | 99.1% | 96.8% | 101% | 110% | 99.6% | 100% | 103% | 96.1% | 107% |
| N=c1c2cc(-c3ccccc3)oc2ncn1/N=C/c1ccc(Br)cc1 | 102% | 71.3% | 78.1% | 73.7% | 15.8% | 105% | 91.8% | 44.2% | 59.2% | 98.9% |
| CNC(=O)c1c(NC(=O)c2ccccc2C(F)(F)F)sc2c1CCC(=O)C2 | 13.9% | 64.2% | 105% | 98.6% | 57.4% | 1.45% (active) | 3.39% (active) | 70.9% | 39.6% | 16.2% |
| Cn1ccnc1C(=O)/C=C/c1ccc(CNC(=O)c2c(F)c(F)c(F)c(F)c2F)cc1 | 52.5% | 69.5% | 81% | 66.5% | 7.14% (active) | 117% | 32.1% | 70.4% | 28% | 102% |
| CCCCCc1ccc(S(=O)(=O)Nc2cc(-c3csc(NC(=O)CN4CCN(CCO)CC4)n3)ccc2OC)cc1 | 71.3% | 82.9% | 52.3% | 78.7% | -14% (active) | 46.8% | 45.7% | 43.4% | -51.5% (active) | -21.4% (active) |
| CS(=O)(=O)c1ncc(-c2ccccc2)cn1 | 96% | 101% | 91.2% | 100% | 108% | 104% | 86.4% | 94.2% | 109% | 108% |
| NC(N)=Nc1ccc(Oc2cccc(NC(N)=Nc3ccc(Br)cc3)c2)cn1 | 61.1% | 81.3% | 65.1% | 65.6% | 46.7% | 29% | 46.9% | 53.5% | 68.7% | 16.5% |
| NC(=O)c1c(NC(=O)c2ccc(F)cc2F)sc2c1CCC(=O)C2 | 18.5% | 88% | 99.8% | 104% | 109% | 66.1% | 10.2% | 106% | 83.4% | 98.7% |
| C#CCOc1ccc(/C=N\Nc2nc(-c3ccc(C)cc3)cs2)cc1OC | 87.2% | 86.8% | 92.2% | 98.5% | 95.5% | 73.3% | 74.5% | 88.6% | 99.2% | 94.6% |
| COc1ccc2c(c1)c(CC(=O)[Se]CC#N)c(C)n2C(=O)c1ccc(Cl)cc1 | -11.3% (active) | 29.6% | -1.05% (active) | 14.1% | 14.5% | 26.3% | -51.3% (active) | -9.27% (active) | 47.3% | -24.8% (active) |
| Cc1ccc(NC(=O)c2ccc(CN3CCN(C)CC3)cc2)cc1Oc1ccc(-c2[nH]nc3ncnc(N)c23)cc1 | 99.6% | 98.5% | 97.3% | 104% | 110% | 98.3% | 89.9% | 98.8% | 63.7% | 28.1% |
| O=C1[C@H]2Cc3c([nH]c4ccccc34)[C@@H](c3ccc(Cl)cc3)N2C(=O)CN1C1CCN(Cc2ccccc2)CC1 | 73.8% | 49% | 57.1% | 74.8% | 29.8% | 42.5% | 81.1% | 43.8% | 64.3% | 50.6% |
| CCCCc1nc(/C=N/Nc2nc(Nc3ccccc3)nc(Nc3ccc(S(N)(=O)=O)cc3)n2)c(Cl)[nH]1 | 101% | 99% | 99.1% | 101% | 100% | 60.1% | 41.9% | 108% | 95.3% | 72% |
| c1ccc(C(c2nc3ncncc3[nH]2)N2CSc3nc4ccccc4n3C2)cc1 (stereo not given) | 107% | 98.7% | 106% | 96.6% | 107% | 91.5% | 98.2% | 107% | 101% | 110% |
| O=C(CSc1nc2ccccc2c(=O)n1-c1ccc(Cl)cc1)N/N=C/c1ccc(N2CCCCC2)cc1 | 65.9% | 38.2% | 77% | 18.4% | 9.74% (active) | 62.3% | 88.1% | 49.4% | 7.2% (active) | 82.1% |
| COc1cc(-c2nnc(SCc3ccc(O)c4ncccc34)n2-c2ccccc2)cc(OC)c1OC | 9.25% (active) | 8.85% (active) | 19.2% | 6.41% (active) | -29.8% (active) | -12.5% (active) | -8.34% (active) | 0.31% (active) | 8.31% (active) | 10.1% |
| COc1c(N2CC3CCCNC3C2)c(F)cc2c(=O)c(C(=O)N/N=C/c3ccc4c(c3)OCO4)cn(C3CC3)c12 (stereo not given) | 81.8% | 86.5% | 88.3% | 101% | 79.2% | 67.4% | 29.3% | 70.2% | 50.3% | 85.5% |
| C=CCn1c(SCC(=O)Nc2ccc(C(=O)/C=C/c3ccc(Br)cc3)cc2)nnc1-c1c[nH]c2ccccc12 | 90% | 84.7% | 93.7% | 92.7% | 95.4% | 86.4% | 82.5% | 73.5% | 102% | 109% |
| CCN(CC)c1ccc2c(c1)Oc1nc(N)c(C#N)c(N)c1C2Sc1ccc(F)cc1 (stereo not given) | -82.3% (active) | -84.8% (active) | -84.8% (active) | -15% (active) | -69.8% (active) | -36.7% (active) | -48.7% (active) | -39.6% (active) | -83.8% (active) | -58.5% (active) |
